Tested on: RARb homodimer (NR concentration 270 nM)
Experiment: PBM binding z-score (relative to random genomic background probes); higher = stronger binding; sequences stand for … in GC…GCGATTGACAGCGTAGAATGAAGG
Procedure, shortened: (§1)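 Ligand-free nuclear receptor dimers were bound for 1 h to custom Agilent 4×180K protein-binding microarrays. Detection used antibodies against each partner (one per run). Binding z-scores rest on regression-normalized fluorescence, with random background probes as the reference.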

Q: With ATCGAAAGGTCGTGTGGTGAGTATACAGAAAGGC as the sequence, how does the PBM binding z-score read?
A: 2.97

Q: How did the PBM binding z-score turn out when CGTCCAAGGTCATCGGAGGTCAGTGAAGACAGAT was run?
A: 5.43

Q: With CCATACAGGTGAGAAGGTAACTCAGCCTCGATTA as the sequence, how does the PBM binding z-score read?
A: 0.666

Q: Which PBM binding z-score does the source give for ATCGAAAGGTCGACGAGGTGAGTCTACACCGTTT here?
A: 3.08

Q: Which PBM binding z-score does the source give for CCTCGAAGGACAGAAGGTCAGAGCTGTCCGCTTT here?
A: 3.54

Q: How did the PBM binding z-score turn out when CCTATTAGTTGACCGTAAGGGCAACCGAAGCTCG was run?
A: 2.75

Q: With TAGCCTAGGTCATGCAGGGGCCAGTATAGAAAGC as the sequence, how does the PBM binding z-score read?
A: 3.35

Q: With CCTACTCGGCCATTCAGAGGTCATTGATCATATG as the sequence, how does the PBM binding z-score read?
A: 4.19

Q: With CCTCGGAGGACAGAAGGTCAGAGCTGTCCGCTTT as the sequence, how does the PBM binding z-score read?
A: 3.43

Q: How did the PBM binding z-score turn out when GCGACTGGTGCAAAGCAGGTTACCATAAGGTTGG was run?
A: 0.217

Q: CGTCCAAGGTCAGAGAGGTCAATGAATGCCGAGT was tested. Which PBM binding z-score did it give?
A: 5.42

Q: With CCTATTAGTTGACCATAAGGGCTACCGAAGCTCG as the sequence, how does the PBM binding z-score read?
A: 1.04

Q: How did the PBM binding z-score turn out when CAAACTAGGGCACAGAGGTCAAAGTCCGTGCGTA was run?
A: 4.61

Q: TAGCCCAGGTCATGCGGGCCAGTATAGTGTCGGC was tested. Which PBM binding z-score did it give?
A: 2.94

Q: How did the PBM binding z-score turn out when CCGAGTTGGTTATGGGGCATTCAGGCAACGGTGA was run?
A: 0.393

Q: Which PBM binding z-score does the source give for GCTACAGGGTCAAGGCCAGAGTACGCGTATTGAT here?
A: 3.58

Q: With CCTACTGGGCCATCATGTCATTGATATCAACGTT as the sequence, how does the PBM binding z-score read?
A: 0.671

Q: How did the PBM binding z-score turn out when TCATATAGGTAAGACAGGTGAAAGTCGGCATCTA was run?
A: 0.625

Q: Which PBM binding z-score does the source give for CCTAGTTGGTGAAGGTCACACACGCTATAGGTAC here?
A: 4.26

Q: With ATCTCTAGGTAAACATAGTTCAGTGAATGCAAAT as the sequence, how does the PBM binding z-score read?
A: 1.42

Q: How did the PBM binding z-score turn out when TCATATAGGTAATTCAGGTGAAAGTCGGCATCTA was run?
A: 0.654

Q: How did the PBM binding z-score turn out when CCTAGCTGGCCAGGGTCACTCAAGCATTTCGCTT was run?
A: 2.33

Q: How did the PBM binding z-score turn out when TCATATAGGTAGAGGTGAAAGTCGAACGATATGA was run?
A: 1.04

Q: With TCGAGTAGGTTAGGAGCATTCAGAATGGCGTCGA as the sequence, how does the PBM binding z-score read?
A: -0.383

Q: For ACTTACGGGGCAACGAGGTTATAGCACGCGTATA, which PBM binding z-score is on record?
A: 1.13

Q: With AGAATGAGGTTATTAAGATCTGGGAATTGCGGTC as the sequence, how does the PBM binding z-score read?
A: 0.732

Q: Which PBM binding z-score does the source give for CCTGCTAGGCCAATGGTCAGCTAAAGCAGCTCGC here?
A: 0.323

Q: CGTCCAAGGTCAAAGGAGGTCAGTGAAGACAGAT was tested. Which PBM binding z-score did it give?
A: 5.57

Q: With CGAACTAGGTCAGAACAGGACAGTGAGGGATGAT as the sequence, how does the PBM binding z-score read?
A: 2.12

Q: TCATATAGGTAAGGGTGAAAGTCGAACGATATGA was tested. Which PBM binding z-score did it give?
A: 0.703

Q: Which PBM binding z-score does the source give for CAAACTAGGTTACGAAAGGTCAAAGTCGAATGAC here?
A: 5

Q: Which PBM binding z-score does the source give for TCTAATAGTTGAAGGGCAACCGACGAGTCCGTTT here?
A: 1.24

Q: How did the PBM binding z-score turn out when GCTGCTAGGTCAGGTAGGTCAGCTAACGGGTACG was run?
A: 4.09

Q: With CCTTACGGGTCACTTCAGGTTATAGCATCGGAGT as the sequence, how does the PBM binding z-score read?
A: 2.86

Q: How did the PBM binding z-score turn out when CCGACTGGGGCAAAGGTTACCATACTCAGTACGA was run?
A: 2.22

Q: How did the PBM binding z-score turn out when GATACAGGGTTAGCTAGAGGCCAGAGTATGGAAA was run?
A: 0.99

Q: GCGACTGGGGCAAAGCAGGTTACCTTAAGGTTGG was tested. Which PBM binding z-score did it give?
A: 0.957

Q: With GCGACTGGGGCATCAGCAGGTTACCATCACTTAA as the sequence, how does the PBM binding z-score read?
A: 0.92

Q: For AGAATGAGGTTATTAGGATCAGGGAATTGCGGTC, which PBM binding z-score is on record?
A: 1.24

Q: ATACCATGGTGATCGTGAGGTCGTTGATACTAAC was tested. Which PBM binding z-score did it give?
A: 1.18

Tested on: RARg:RXRa (NR concentration 270 nM, RXRa partner concentration 90 nM)
Experiment: as above
Procedure, shortened: as §1

Q: Which PBM binding z-score does the source give for ATCGAAAGGTCGTGTGGTGAGTATACAGAAAGGC here?
A: 4.21

Q: CGTCCAAGGTCATCGGAGGTCAGTGAAGACAGAT was tested. Which PBM binding z-score did it give?
A: 7.31

Q: How did the PBM binding z-score turn out when CCATACAGGTGAGAAGGTAACTCAGCCTCGATTA was run?
A: 0.662

Q: For ATCGAAAGGTCGACGAGGTGAGTCTACACCGTTT, which PBM binding z-score is on record?
A: 4.01

Q: For CCTCGAAGGACAGAAGGTCAGAGCTGTCCGCTTT, which PBM binding z-score is on record?
A: 3.21

Q: CCTATTAGTTGACCGTAAGGGCAACCGAAGCTCG was tested. Which PBM binding z-score did it give?
A: 1.73

Q: Which PBM binding z-score does the source give for TAGCCTAGGTCATGCAGGGGCCAGTATAGAAAGC here?
A: 6.15

Q: For CCTACTCGGCCATTCAGAGGTCATTGATCATATG, which PBM binding z-score is on record?
A: 4.17

Q: How did the PBM binding z-score turn out when CCTCGGAGGACAGAAGGTCAGAGCTGTCCGCTTT was run?
A: 3.39

Q: Which PBM binding z-score does the source give for GCGACTGGTGCAAAGCAGGTTACCATAAGGTTGG here?
A: -0.209

Q: Which PBM binding z-score does the source give for CGTCCAAGGTCAGAGAGGTCAATGAATGCCGAGT here?
A: 7

Q: With CCTATTAGTTGACCATAAGGGCTACCGAAGCTCG as the sequence, how does the PBM binding z-score read?
A: 0.591

Q: With CAAACTAGGGCACAGAGGTCAAAGTCCGTGCGTA as the sequence, how does the PBM binding z-score read?
A: 5.79

Q: TAGCCCAGGTCATGCGGGCCAGTATAGTGTCGGC was tested. Which PBM binding z-score did it give?
A: 4.07

Q: CCGAGTTGGTTATGGGGCATTCAGGCAACGGTGA was tested. Which PBM binding z-score did it give?
A: -0.17

Q: GCTACAGGGTCAAGGCCAGAGTACGCGTATTGAT was tested. Which PBM binding z-score did it give?
A: 5.38

Q: CCTACTGGGCCATCATGTCATTGATATCAACGTT was tested. Which PBM binding z-score did it give?
A: 0.216

Q: TCATATAGGTAAGACAGGTGAAAGTCGGCATCTA was tested. Which PBM binding z-score did it give?
A: 0.754

Q: Which PBM binding z-score does the source give for CCTAGTTGGTGAAGGTCACACACGCTATAGGTAC here?
A: 4.01

Q: ATCTCTAGGTAAACATAGTTCAGTGAATGCAAAT was tested. Which PBM binding z-score did it give?
A: 0.884

Q: TCATATAGGTAATTCAGGTGAAAGTCGGCATCTA was tested. Which PBM binding z-score did it give?
A: 0.323

Q: For CCTAGCTGGCCAGGGTCACTCAAGCATTTCGCTT, which PBM binding z-score is on record?
A: 3.05

Q: How did the PBM binding z-score turn out when TCATATAGGTAGAGGTGAAAGTCGAACGATATGA was run?
A: 1.18

Q: With TCGAGTAGGTTAGGAGCATTCAGAATGGCGTCGA as the sequence, how does the PBM binding z-score read?
A: -0.196

Q: Which PBM binding z-score does the source give for ACTTACGGGGCAACGAGGTTATAGCACGCGTATA here?
A: 1.75

Q: Which PBM binding z-score does the source give for AGAATGAGGTTATTAAGATCTGGGAATTGCGGTC here?
A: 1.04

Q: How did the PBM binding z-score turn out when CCTGCTAGGCCAATGGTCAGCTAAAGCAGCTCGC was run?
A: -0.216

Q: Which PBM binding z-score does the source give for CGTCCAAGGTCAAAGGAGGTCAGTGAAGACAGAT here?
A: 6.67

Q: With CGAACTAGGTCAGAACAGGACAGTGAGGGATGAT as the sequence, how does the PBM binding z-score read?
A: 2.44

Q: TCATATAGGTAAGGGTGAAAGTCGAACGATATGA was tested. Which PBM binding z-score did it give?
A: 0.914

Q: Which PBM binding z-score does the source give for CAAACTAGGTTACGAAAGGTCAAAGTCGAATGAC here?
A: 6.3

Q: TCTAATAGTTGAAGGGCAACCGACGAGTCCGTTT was tested. Which PBM binding z-score did it give?
A: 0.639

Q: How did the PBM binding z-score turn out when GCTGCTAGGTCAGGTAGGTCAGCTAACGGGTACG was run?
A: 4.09

Q: With CCTTACGGGTCACTTCAGGTTATAGCATCGGAGT as the sequence, how does the PBM binding z-score read?
A: 4.35

Q: CCGACTGGGGCAAAGGTTACCATACTCAGTACGA was tested. Which PBM binding z-score did it give?
A: 3.52

Q: With GATACAGGGTTAGCTAGAGGCCAGAGTATGGAAA as the sequence, how does the PBM binding z-score read?
A: 3.12

Q: How did the PBM binding z-score turn out when GCGACTGGGGCAAAGCAGGTTACCTTAAGGTTGG was run?
A: 0.509

Q: Which PBM binding z-score does the source give for GCGACTGGGGCATCAGCAGGTTACCATCACTTAA here?
A: 0.879

Q: How did the PBM binding z-score turn out when AGAATGAGGTTATTAGGATCAGGGAATTGCGGTC was run?
A: 1.4

Q: For ATACCATGGTGATCGTGAGGTCGTTGATACTAAC, which PBM binding z-score is on record?
A: 0.425
